# Measured values taken from article PMC7862700, “An all-to-all approach to the identification of sequence-specific readers for epigenetic DNA modifications on cytosine”.
# Experiments:
# Test in all cases: DAPPL (digital affinity profiling via proximity ligation, sequencing); 10 mM Tris-HCl pH 7.5, 50 mM NaCl, 1 mM DTT, 4% glycerol, room temperature, 30 min; GST-TFs on glutathione beads, 16-mer random dsDNA library, 0.1% formaldehyde crosslink after washing; high values mean tight binding
# Conditions in all cases: protein: recombinant; tags: N-terminal GST; dsDNA, one strand shown
# FLI1 = molecular target: T1, FLI1 (Homo sapiens, UniProt Q01543 1-452)
# T1 sequence: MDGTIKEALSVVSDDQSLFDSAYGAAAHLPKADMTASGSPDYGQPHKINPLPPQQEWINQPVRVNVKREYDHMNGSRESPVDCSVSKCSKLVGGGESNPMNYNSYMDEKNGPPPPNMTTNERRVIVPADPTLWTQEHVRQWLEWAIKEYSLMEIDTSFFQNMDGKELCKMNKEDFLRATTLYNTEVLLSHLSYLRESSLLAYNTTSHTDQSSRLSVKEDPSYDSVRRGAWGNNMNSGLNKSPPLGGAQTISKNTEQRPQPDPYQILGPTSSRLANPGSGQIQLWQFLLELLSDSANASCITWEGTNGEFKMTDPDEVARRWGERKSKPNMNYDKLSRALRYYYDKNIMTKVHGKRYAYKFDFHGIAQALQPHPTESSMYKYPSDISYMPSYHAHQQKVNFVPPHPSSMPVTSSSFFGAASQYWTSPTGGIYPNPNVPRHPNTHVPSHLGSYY
# How it was run: (§1)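 Binding signal is each hexamer's read frequency for a factor divided by its frequency in the tag-only sample. The factors were GST-fused human transcription factors from yeast, captured on glutathione beads, DNA-barcoded and pooled with that sample. Pools were incubated with 200 nmole of a random double-stranded 16-mer DNA library in Tris/NaCl/DTT/glycerol buffer at room temperature for 30 min, then washed, crosslinked with 0.1% formaldehyde, proximity-ligated with BsaI/T4 ligase (1 h, 37 °C), PCR-amplified and sequenced on an Illumina NextSeq500.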
# ELK1 = molecular target: T2, ELK1 (Homo sapiens, UniProt P19419 1-428)
# T2 sequence: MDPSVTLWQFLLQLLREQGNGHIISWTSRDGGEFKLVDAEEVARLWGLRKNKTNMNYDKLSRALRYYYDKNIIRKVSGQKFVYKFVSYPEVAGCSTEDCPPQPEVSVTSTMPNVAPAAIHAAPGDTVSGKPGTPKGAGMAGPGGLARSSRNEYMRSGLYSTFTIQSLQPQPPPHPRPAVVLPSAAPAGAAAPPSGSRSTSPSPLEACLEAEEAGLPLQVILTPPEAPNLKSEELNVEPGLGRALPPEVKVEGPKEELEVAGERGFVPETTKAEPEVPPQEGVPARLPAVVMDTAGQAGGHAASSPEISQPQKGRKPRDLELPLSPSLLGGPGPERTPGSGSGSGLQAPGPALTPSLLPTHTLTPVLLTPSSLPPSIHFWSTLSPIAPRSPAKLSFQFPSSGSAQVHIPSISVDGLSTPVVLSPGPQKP
# How it was run: as §1
# GABPA = molecular target: T3, GABPA (Homo sapiens, UniProt Q06546 1-454)
# T3 sequence: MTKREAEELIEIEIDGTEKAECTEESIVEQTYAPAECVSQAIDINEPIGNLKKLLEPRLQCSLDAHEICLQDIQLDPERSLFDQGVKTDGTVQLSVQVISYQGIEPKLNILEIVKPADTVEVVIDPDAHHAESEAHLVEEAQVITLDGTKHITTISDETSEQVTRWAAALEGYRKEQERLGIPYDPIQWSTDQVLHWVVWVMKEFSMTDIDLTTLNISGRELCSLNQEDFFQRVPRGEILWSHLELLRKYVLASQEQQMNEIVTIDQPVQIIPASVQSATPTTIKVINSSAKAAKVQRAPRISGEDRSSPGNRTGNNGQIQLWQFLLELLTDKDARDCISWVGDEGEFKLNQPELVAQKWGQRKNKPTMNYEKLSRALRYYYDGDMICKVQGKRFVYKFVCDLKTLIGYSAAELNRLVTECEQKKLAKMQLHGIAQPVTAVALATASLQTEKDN
# How it was run: as §1
# ERG = molecular target: T4, ERG (Homo sapiens, UniProt P11308 1-479)
# T4 sequence: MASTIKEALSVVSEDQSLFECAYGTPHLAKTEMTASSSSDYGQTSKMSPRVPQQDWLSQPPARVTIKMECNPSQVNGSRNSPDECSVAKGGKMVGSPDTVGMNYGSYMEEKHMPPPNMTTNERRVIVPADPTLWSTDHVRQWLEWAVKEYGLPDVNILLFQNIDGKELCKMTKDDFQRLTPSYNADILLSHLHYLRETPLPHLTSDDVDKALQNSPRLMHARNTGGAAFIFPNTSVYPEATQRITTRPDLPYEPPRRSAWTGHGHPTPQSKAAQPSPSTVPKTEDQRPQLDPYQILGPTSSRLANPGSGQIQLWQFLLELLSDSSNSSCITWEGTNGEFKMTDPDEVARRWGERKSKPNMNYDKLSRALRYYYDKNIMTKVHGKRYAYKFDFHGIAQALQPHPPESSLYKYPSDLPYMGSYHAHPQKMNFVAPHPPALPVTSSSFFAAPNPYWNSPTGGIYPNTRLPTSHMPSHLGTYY
# How it was run: as §1
# ELF1 = ELF1 (Homo sapiens, UniProt P32519 1-619)
# Sequence of ELF1 (P32519 whole entry): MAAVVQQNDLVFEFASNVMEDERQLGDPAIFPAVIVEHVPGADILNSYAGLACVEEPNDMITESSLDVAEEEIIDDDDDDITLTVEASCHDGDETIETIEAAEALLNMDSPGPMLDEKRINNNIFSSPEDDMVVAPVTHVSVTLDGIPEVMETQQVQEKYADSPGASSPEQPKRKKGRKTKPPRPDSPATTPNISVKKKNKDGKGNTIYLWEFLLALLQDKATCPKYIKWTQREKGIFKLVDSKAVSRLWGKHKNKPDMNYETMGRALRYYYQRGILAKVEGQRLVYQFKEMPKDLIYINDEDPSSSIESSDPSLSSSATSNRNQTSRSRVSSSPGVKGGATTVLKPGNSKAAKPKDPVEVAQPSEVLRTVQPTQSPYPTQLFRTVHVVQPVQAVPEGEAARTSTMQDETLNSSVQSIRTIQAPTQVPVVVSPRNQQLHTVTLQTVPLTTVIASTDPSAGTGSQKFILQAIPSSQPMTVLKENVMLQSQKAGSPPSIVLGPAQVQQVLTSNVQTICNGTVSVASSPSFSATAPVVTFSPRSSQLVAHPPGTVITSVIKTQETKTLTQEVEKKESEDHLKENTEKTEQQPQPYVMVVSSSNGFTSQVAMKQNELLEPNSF
# How it was run: as §1
# EHF = molecular target: T5, EHF (Homo sapiens, UniProt Q9NZC4 1-300)
# T5 sequence: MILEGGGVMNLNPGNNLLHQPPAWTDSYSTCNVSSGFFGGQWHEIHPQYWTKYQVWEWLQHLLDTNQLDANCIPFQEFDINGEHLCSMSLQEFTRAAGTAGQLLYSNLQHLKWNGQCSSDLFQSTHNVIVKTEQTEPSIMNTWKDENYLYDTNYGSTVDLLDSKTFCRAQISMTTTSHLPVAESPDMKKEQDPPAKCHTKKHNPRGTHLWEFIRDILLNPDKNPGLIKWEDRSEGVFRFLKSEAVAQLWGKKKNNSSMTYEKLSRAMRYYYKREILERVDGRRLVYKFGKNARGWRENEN
# How it was run: as §1
# SPI1 = SPI1 (Homo sapiens, UniProt P17947 1-270)
# How it was run: as §1
# SPIB = SPIB (Homo sapiens, UniProt Q01892 1-262)
# Sequence of SPIB (Q01892 whole entry): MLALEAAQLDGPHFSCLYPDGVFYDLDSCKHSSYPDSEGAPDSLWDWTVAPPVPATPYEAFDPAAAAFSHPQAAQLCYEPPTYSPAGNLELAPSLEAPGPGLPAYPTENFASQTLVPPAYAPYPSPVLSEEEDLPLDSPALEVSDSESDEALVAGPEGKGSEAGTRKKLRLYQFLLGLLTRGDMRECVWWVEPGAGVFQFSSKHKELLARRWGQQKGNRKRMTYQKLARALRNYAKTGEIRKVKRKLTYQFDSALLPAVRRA
# How it was run: as §1
# FEV = molecular target: T6, FEV (Homo sapiens, UniProt Q99581 1-238)
# T6 sequence: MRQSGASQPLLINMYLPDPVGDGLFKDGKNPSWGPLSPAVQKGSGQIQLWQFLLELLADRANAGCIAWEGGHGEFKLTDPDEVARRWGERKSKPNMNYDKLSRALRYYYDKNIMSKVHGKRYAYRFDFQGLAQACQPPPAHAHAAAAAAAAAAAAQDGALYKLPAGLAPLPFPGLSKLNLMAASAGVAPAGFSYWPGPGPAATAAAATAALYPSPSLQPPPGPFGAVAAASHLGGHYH
# How it was run: as §1
# ETV5 = ETV5 (Homo sapiens, UniProt P41161 1-510)
# Sequence of ETV5 (P41161 whole entry): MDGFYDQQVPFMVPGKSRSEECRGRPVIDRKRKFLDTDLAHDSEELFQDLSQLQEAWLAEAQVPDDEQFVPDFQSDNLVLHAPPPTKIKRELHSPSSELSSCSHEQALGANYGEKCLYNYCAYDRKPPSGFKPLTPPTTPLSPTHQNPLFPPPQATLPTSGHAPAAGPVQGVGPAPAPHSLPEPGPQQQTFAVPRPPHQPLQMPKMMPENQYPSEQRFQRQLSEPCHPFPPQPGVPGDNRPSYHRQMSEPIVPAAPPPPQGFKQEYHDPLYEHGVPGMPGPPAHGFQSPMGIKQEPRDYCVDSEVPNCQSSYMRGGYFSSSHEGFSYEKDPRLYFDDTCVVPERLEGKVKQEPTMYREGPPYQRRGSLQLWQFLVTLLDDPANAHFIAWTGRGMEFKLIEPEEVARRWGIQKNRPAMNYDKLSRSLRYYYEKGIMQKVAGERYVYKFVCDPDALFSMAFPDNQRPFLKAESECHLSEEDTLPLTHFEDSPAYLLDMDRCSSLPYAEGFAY
# How it was run: as §1
# ELF4 = ELF4 (Homo sapiens, UniProt Q99607 1-663)
# Sequence of ELF4 (Q99607 whole entry): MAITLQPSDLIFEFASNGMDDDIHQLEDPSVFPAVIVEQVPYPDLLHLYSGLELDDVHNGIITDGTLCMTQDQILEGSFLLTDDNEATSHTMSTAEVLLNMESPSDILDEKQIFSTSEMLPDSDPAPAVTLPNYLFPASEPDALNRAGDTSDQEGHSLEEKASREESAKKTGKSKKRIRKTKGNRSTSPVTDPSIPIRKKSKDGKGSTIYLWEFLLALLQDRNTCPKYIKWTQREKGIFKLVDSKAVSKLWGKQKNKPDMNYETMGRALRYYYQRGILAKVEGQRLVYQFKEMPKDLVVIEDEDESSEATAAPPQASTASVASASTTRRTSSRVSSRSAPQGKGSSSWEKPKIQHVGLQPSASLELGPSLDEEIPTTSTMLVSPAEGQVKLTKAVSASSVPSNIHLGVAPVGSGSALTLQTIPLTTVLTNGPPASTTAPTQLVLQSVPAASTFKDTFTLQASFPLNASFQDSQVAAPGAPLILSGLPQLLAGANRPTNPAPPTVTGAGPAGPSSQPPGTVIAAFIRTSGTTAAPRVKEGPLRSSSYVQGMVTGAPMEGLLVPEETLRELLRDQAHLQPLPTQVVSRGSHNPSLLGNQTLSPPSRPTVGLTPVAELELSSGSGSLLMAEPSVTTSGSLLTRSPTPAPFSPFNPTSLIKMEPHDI
# How it was run: as §1
# ETV2 = molecular target: T7, ETV2 (Homo sapiens, UniProt O00321 1-342)
# T7 sequence: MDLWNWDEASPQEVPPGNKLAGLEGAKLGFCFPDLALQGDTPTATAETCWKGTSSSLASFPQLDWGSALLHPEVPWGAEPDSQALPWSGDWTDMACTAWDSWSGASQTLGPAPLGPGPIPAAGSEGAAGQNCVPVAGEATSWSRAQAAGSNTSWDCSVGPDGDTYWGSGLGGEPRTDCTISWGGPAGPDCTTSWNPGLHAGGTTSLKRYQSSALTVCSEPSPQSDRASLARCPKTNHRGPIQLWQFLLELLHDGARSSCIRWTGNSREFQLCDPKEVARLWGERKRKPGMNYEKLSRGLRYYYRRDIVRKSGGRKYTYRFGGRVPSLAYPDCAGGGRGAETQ
# How it was run: as §1
# ELF3 = molecular target: T8, ELF3 (Homo sapiens, UniProt P78545 1-371)
# T8 sequence: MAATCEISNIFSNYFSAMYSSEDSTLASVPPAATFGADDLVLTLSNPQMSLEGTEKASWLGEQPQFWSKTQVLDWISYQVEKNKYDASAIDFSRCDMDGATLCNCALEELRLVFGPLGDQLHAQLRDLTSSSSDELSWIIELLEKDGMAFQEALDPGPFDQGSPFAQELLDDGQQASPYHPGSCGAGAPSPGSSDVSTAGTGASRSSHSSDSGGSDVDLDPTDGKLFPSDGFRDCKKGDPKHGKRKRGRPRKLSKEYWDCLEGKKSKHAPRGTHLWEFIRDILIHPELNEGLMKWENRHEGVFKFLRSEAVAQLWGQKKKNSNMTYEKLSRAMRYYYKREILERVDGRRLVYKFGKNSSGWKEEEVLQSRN
# How it was run: as §1
# ETV1 = ETV1 (Homo sapiens, UniProt P50549 1-477)
# Sequence of ETV1 (P50549 whole entry): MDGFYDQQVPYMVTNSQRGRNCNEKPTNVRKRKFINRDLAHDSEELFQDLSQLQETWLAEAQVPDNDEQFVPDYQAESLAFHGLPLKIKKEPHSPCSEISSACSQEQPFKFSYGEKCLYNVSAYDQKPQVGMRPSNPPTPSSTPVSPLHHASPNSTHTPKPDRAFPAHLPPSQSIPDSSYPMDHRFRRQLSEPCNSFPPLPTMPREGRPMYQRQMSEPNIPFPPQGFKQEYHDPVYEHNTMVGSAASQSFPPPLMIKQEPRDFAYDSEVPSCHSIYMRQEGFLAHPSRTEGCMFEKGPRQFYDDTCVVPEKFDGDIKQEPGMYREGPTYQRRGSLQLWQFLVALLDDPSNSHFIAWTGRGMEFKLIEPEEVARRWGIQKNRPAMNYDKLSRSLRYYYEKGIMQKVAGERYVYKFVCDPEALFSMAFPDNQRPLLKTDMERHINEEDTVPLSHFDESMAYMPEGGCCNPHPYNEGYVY
# How it was run: as §1
# ERF = molecular target: T9, ERF (Homo sapiens, UniProt P50548 1-548)
# T9 sequence: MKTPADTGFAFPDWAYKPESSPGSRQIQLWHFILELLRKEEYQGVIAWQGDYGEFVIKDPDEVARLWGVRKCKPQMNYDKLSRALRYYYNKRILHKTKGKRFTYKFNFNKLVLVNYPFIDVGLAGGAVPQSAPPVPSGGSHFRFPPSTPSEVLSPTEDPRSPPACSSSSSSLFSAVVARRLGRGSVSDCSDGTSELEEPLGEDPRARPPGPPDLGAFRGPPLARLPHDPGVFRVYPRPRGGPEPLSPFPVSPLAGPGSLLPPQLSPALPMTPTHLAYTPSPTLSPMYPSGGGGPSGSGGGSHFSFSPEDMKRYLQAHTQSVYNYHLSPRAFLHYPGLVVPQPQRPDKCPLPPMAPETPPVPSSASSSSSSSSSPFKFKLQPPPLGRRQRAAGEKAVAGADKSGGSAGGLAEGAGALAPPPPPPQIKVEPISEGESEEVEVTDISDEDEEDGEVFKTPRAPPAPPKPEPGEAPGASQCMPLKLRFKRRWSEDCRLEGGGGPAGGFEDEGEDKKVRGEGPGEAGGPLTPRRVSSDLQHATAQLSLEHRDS
# How it was run: as §1
# ETV3L = molecular target: T10, ETV3L (Homo sapiens, UniProt Q6ZN32 1-361)
# T10 sequence: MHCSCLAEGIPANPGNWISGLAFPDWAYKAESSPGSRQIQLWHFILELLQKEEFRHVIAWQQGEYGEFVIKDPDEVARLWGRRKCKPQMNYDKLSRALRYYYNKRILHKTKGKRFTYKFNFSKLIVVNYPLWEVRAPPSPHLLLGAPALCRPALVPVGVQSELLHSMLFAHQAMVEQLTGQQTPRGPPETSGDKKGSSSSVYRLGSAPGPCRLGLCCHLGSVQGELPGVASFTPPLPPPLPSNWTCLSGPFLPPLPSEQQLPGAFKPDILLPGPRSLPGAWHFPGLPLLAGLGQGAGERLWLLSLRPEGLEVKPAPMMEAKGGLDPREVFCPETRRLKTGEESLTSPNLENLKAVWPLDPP
# How it was run: as §1
# ETS2 = molecular target: T11, ETS2 (Homo sapiens, UniProt P15036 1-469)
# T11 sequence: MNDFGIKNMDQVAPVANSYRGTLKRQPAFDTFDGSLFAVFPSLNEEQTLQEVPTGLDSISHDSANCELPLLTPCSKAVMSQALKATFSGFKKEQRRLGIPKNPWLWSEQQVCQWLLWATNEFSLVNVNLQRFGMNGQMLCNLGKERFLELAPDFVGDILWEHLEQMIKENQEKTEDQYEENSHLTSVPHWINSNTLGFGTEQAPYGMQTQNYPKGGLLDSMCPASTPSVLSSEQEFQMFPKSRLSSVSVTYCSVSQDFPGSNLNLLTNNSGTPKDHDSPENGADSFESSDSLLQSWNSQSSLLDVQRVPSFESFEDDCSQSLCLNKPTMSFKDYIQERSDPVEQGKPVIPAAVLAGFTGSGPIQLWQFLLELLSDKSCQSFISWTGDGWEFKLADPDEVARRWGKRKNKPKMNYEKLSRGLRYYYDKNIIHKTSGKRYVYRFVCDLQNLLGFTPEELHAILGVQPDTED
# How it was run: as §1
# ETV3 = molecular target: T12, ETV3 (Homo sapiens, UniProt P41162-2 1-143)
# T12 sequence: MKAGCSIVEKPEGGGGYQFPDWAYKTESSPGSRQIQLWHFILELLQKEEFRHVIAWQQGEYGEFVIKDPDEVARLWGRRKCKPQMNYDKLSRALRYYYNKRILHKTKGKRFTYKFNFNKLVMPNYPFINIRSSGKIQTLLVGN
# How it was run: as §1
# ETV6 = ETV6 (Homo sapiens, UniProt P41212 1-452)
# Sequence of ETV6 (P41212 whole entry): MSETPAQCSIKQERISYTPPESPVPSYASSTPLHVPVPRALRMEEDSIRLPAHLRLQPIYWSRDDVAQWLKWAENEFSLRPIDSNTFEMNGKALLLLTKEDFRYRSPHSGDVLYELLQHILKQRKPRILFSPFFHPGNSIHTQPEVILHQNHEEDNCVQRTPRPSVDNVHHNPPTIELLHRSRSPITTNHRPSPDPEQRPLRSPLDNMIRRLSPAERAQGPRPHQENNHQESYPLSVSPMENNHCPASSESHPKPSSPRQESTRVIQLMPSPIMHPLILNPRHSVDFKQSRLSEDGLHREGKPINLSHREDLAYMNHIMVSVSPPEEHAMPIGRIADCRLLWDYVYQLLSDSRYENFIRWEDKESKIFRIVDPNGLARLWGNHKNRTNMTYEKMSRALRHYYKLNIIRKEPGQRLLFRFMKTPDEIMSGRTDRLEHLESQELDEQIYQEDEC
# How it was run: as §1
sequence,measurement,setting,value
ATGCAG,binding signal,FLI1,"1.09 fold enrichment (6-mer frequency, TF over GST control)"
same,binding signal,ELK1,"1.04 fold enrichment (6-mer frequency, TF over GST control)"
same,binding signal,GABPA,"1.14 fold enrichment (6-mer frequency, TF over GST control)"
same,binding signal,ERG,"1.09 fold enrichment (6-mer frequency, TF over GST control)"
same,binding signal,ELF1,"1.03 fold enrichment (6-mer frequency, TF over GST control)"
same,binding signal,EHF,"1.08 fold enrichment (6-mer frequency, TF over GST control)"
same,binding signal,SPI1,"1.06 fold enrichment (6-mer frequency, TF over GST control)"
same,binding signal,SPIB,"1.22 fold enrichment (6-mer frequency, TF over GST control)"
same,binding signal,FEV,"1.11 fold enrichment (6-mer frequency, TF over GST control)"
same,binding signal,ETV5,"1.05 fold enrichment (6-mer frequency, TF over GST control)"
same,binding signal,ELF4,"1.05 fold enrichment (6-mer frequency, TF over GST control)"
same,binding signal,ETV2,"1.1 fold enrichment (6-mer frequency, TF over GST control)"
same,binding signal,ELF3,"1.05 fold enrichment (6-mer frequency, TF over GST control)"
same,binding signal,ETV1,"1.1 fold enrichment (6-mer frequency, TF over GST control)"
same,binding signal,ERF,"1.22 fold enrichment (6-mer frequency, TF over GST control)"
same,binding signal,ETV3L,"1.08 fold enrichment (6-mer frequency, TF over GST control)"
same,binding signal,ETS2,"1.11 fold enrichment (6-mer frequency, TF over GST control)"
same,binding signal,ETV3,"1.06 fold enrichment (6-mer frequency, TF over GST control)"
same,binding signal,ETV6,"1.06 fold enrichment (6-mer frequency, TF over GST control)"
